From the supplement of paper PMC9694430

Legend:
Assay in all cases: thermal shift delta Tm vs DMSO control; higher = stronger stabilization (binding)
Conditions in all cases: 12.5 µM; protein concentration 2 µM
[1] = system: LOC_OS01G57100-cb003
Outline: (§1)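 Rice kinase domain constructs, made in E. coli and purified, were placed in 96-well plates at 2 μM in 19.5 μl of 100 mM potassium phosphate pH 7.5, 150 mM NaCl, 10% glycerol and 5 × SYPRO Orange, with compound in DMSO. A temperature ramp from 25°C to 95°C at 0.05°C/s was used for differential scanning fluorimetry. The melting temperature shift is a triplicate mean compared with DMSO-only protein, derived from Boltzmann fits.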

[2] = system: LOC_OS01G60330-cb001
Outline: as §1

[3] = system: LOC_OS01G60700-cb002
Outline: as §1

[4] = system: LOC_OS01G63280-cb003
Outline: as §1

[5] = system: LOC_OS01G67340-cb003
Outline: as §1

[6] = system: LOC_OS01G70970-cb002
Outline: as §1

[7] = system: LOC_OS02G07810-cb001
Outline: as §1

[8] = system: LOC_OS02G08530-cb003
Outline: as §1

[9] = system: LOC_OS02G14120-cb001
Outline: as §1

[10] = system: LOC_OS02G17970-cb001
Outline: as §1

[11] = system: LOC_OS02G45750-cb003
Outline: as §1

[12] = system: LOC_OS02G54510-cb004
Outline: as §1

[13] = system: LOC_OS03G04050-cb001
Outline: as §1

[14] = system: LOC_OS03G12390-cb001
Outline: as §1

[15] = system: LOC_OS03G27990-cb004
Outline: as §1

[16] = system: LOC_OS03G50450-cb001
Outline: as §1

[17] = system: LOC_OS03G50810-cb003
Outline: as §1

[18] = system: LOC_OS04G35114-cb001
Outline: as §1

[19] = system: T1, LOC_OS04G38480-cb003
T1 sequence (whole entry): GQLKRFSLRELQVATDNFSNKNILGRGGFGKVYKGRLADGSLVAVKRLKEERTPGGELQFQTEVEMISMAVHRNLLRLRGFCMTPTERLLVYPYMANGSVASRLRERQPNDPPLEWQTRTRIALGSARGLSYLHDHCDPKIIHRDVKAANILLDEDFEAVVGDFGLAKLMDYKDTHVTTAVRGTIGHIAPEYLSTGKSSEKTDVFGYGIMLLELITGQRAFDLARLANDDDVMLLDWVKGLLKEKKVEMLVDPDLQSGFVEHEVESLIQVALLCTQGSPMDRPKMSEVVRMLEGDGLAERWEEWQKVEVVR
Outline: as §1

[20] = system: T2, LOC_OS04G41100-cb001
T2 sequence (whole entry): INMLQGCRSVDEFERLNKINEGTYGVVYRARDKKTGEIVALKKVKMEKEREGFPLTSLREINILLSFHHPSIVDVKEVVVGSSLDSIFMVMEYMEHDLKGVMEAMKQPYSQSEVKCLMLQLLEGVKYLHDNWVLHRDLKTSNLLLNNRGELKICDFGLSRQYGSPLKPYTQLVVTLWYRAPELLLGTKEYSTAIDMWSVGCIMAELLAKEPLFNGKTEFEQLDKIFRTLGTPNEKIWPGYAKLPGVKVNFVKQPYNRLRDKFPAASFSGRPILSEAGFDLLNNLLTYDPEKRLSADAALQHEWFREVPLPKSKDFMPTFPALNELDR
Outline: as §1
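Also: purified Escherichia coli-expressed rice kinase domain construct.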

Structure (SMILES)	thermal shift delta Tm [1]	thermal shift delta Tm [2]	thermal shift delta Tm [3]	thermal shift delta Tm [4]	thermal shift delta Tm [5]	thermal shift delta Tm [6]	thermal shift delta Tm [7]	thermal shift delta Tm [8]	thermal shift delta Tm [9]	thermal shift delta Tm [10]	thermal shift delta Tm [11]	thermal shift delta Tm [12]	thermal shift delta Tm [13]	thermal shift delta Tm [14]	thermal shift delta Tm [15]	thermal shift delta Tm [16]	thermal shift delta Tm [17]	thermal shift delta Tm [18]	thermal shift delta Tm [19]	thermal shift delta Tm [20]
C[C@@H](Oc1cc(-n2cnc3ccc(CN4CCN(C)CC4)cc32)sc1C(N)=O)c1ccccc1C(F)(F)F	0.34 °C	0.7 °C	0.72 °C	0.17 °C	0.69 °C	0.44 °C	1.22 °C	3.01 °C	-0.04 °C	0.25 °C	0.36 °C	-0.15 °C	0.2 °C	-0.35 °C	-0.09 °C	-0.03 °C	0.55 °C	2.11 °C	0.27 °C	0.39 °C
CCn1nc(C2CCN(C(=O)CCO)CC2)nc1-c1cnc(N)c(-c2nnc(C(C)(C)C)o2)n1	0.59 °C	0.91 °C	1.19 °C	1.82 °C	1.55 °C	1.96 °C	1.55 °C	2.73 °C	5.17 °C	1.34 °C	3.05 °C	0.25 °C	0.43 °C	4.97 °C	0.52 °C	0.05 °C	0.89 °C	4.72 °C	2.09 °C	0.3 °C
NC1(c2ccc(-c3nc4ccn5c(=O)[nH]nc5c4cc3-c3ccccc3)cc2)CCC1	-0.32 °C	1.3 °C	1.21 °C	-0.33 °C	-0.9 °C	0.31 °C	0.4 °C	0.46 °C	-0.05 °C	1.42 °C	-0.2 °C	0.21 °C	0.25 °C	-0.32 °C	0.81 °C	0.2 °C	-0.2 °C	0.61 °C	-0.22 °C	0.57 °C
Cc1cc(N2CCOCC2)cc2[nH]c(-c3c(NC[C@@H](O)c4cccc(Cl)c4)cc[nH]c3=O)nc12	1.15 °C	6.82 °C	-0.31 °C	1.68 °C	1.08 °C	1.82 °C	0.46 °C	4.03 °C	1.99 °C	0.82 °C	3.33 °C	2.85 °C	0.49 °C	5.81 °C	1.27 °C	4.61 °C	3.54 °C	4.79 °C	-0.48 °C	0.77 °C
CN(C)CCCn1cc(C2=C(c3c[nH]c4ccccc34)C(=O)NC2=O)c2ccccc21	0.59 °C	1.19 °C	0.85 °C	0.38 °C	0.56 °C	0.73 °C	0.35 °C	0.74 °C	0.09 °C	0.48 °C	0.99 °C	0.36 °C	0.65 °C	0.12 °C	0.5 °C	1.02 °C	0.83 °C	1.37 °C	-0.32 °C	0.65 °C
CNC(=O)c1cccc(-c2ccc3c(N4CCOC[C@@H]4C)nc(N4CCOC[C@@H]4C)nc3n2)c1 [Vistusertib (AZD2014)]	0.66 °C	0.59 °C	0.1 °C	0.16 °C	0.54 °C	0.23 °C	0.11 °C	1.58 °C	0 °C	-0.08 °C	0.21 °C	0.04 °C	0.18 °C	-0.33 °C	0.11 °C	0.09 °C	0.06 °C	-0.19 °C	0.96 °C	0.11 °C
